Among all 640,000 compounds or so, about 9,300 (1.5%) were called active. The sample as a whole holds a higher share of actives than the screen did. A number with no mark means an inactive call. Rule as the data show it: active = inhibition above about 32%; inactive = the rest.
Experiment: TEAD-YAP interaction inhibition, primary screen, TEAD-YAP interaction inhibitor project, luminescence, HEK-TIYL cells (AID 1259422);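 also: 0% = median of test compound wells and 100% = reference inhibitor wells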
Settings: TEAD-Gal4/YAP UAS-luciferase luminescence, at 9.12 µM, stronger effect = higher value

Row | Compound | inhibition
1 | COCCNc1c(-c2ccc(Cl)cc2)c(=O)c1=O | -4.73%
2 | CCCc1c(C(=O)N[C@H]2C[C@H]3C(=O)N[C@@H](CSCc4ccccc4)C(=O)N3C2)cnn1-c1ccccc1 | 2.64%
3 | CC1CCCC(NC(=O)C2N(C3CCCC(C)C3C)C(=O)C3C(C(=O)Nc4cccc(Cl)c4)C4C=CC32O4)C1C (configuration not stated) | -7.64%
4 | Cc1ccc(-c2nc3ccccc3s2)cc1NC(=O)c1sc2ccccc2c1Cl | -13.1%
5 | c1cc(N2CCOCC2)n2ncc(-c3ccc4[nH]ccc4c3)c2n1 | 96.6% (active)
6 | Cc1c(C(=O)Nc2ccc3c(c2)Cc2ccccc2-3)oc2ccccc12 | -8.71%
7 | Cc1cc(C)n(CCc2nc3c4ccccc4n(CC(N)=O)c(=O)n3n2)n1 | 4.04%
8 | COC(=O)CNC(=O)CC1C(=O)NCCN1Cc1ccc(F)cc1 (configuration not stated) | -2%
9 | CC1CCN(S(=O)(=O)c2cc(C(=O)Oc3cccc(NC(=O)c4ccccc4)c3)c(Cl)cc2Cl)CC1 | -2.37%
10 | CCN(CC(=O)Nc1ccccc1OC)Cc1nc2scc(-c3ccccc3)c2c(=O)[nH]1 | -1.6%
11 | COc1cccc2c(=O)n(CC(=O)NCc3ccccc3)ccc12 | 38.8% (active)
12 | COc1ccc(-c2nc(C)cc(NCc3ccccc3)n2)cc1 | -42.8%
13 | COc1ccc(-c2nc(Nc3ccc(C)c(F)c3)c3ccccc3n2)cc1OC | -0.35%
14 | Cc1cc(C)cc(C(=O)NCC(=O)OCC(=O)NC(N)=O)c1 | 1.58%
15 | CCCn1c(NCCO)nc2c1c(=O)n(C)c(=O)n2C | 15.2%
16 | C[C@@H]1CN(C(=O)C2CC23CCN(Cc2coc4ccccc4c2=O)CC3)C[C@H](C)O1 (some centres not stated) | -6.72%
17 | O=C(Nc1ccccc1)c1ccc(CSc2ccc(Cl)cc2)cc1 | 1.08%
18 | O=C(CSc1n[nH]c(=O)[nH]c1=O)N/N=C/c1cccnc1 | 10.8%
19 | COc1ccc2nc(NC(=O)CN3C(=S)NC(C)(C)CC3C)sc2c1 (configuration not stated) | 3.44%
20 | N#Cc1c(NC(=O)CSc2ccc([N+](=O)[O-])cn2)sc2c1CCCC2 | -0.26%
21 | CC(C)n1cnc2c(NCCc3ccc(O)cc3)nc(Nc3cnccn3)nc21 | 36.5% (active)
22 | CCN(CC)c1ccc2cc(-c3nnc(Nc4ccccc4F)s3)c(=O)oc2c1 | 2.05%
23 | O=[N+]([O-])c1ccc(NC(=S)Nc2ccc(Br)cn2)cc1 | 2.08%

Row | Compound | inhibition
24 | Cc1cc(C(=O)N2CCOCC2)c2ccccc2n1 | 6.26%
25 | Cc1ccc(-c2ncn(-c3ccc(Nc4ncc(F)c(-c5cccc(N6CCOCC6)c5)n4)cc3)n2)cn1 | 28.1%
26 | COc1cc(Nc2ccnc(Nc3ccc(N4CCOCC4)cc3)n2)cc(OC)c1OC | 72.7% (active)
27 | CCCS(=O)(=O)N1CCCc2ccc(NC(=O)CC(C)C)cc21 | 3.52%
28 | N=C1S/C(=C/c2ccc(-c3cc(Cl)ccc3[N+](=O)[O-])o2)C(=O)N1c1nonc1N | 5.95%
29 | Cc1ccc(CN(C)Cc2c(C(=O)N3CCN(C4CCCCC4)CC3)nc3ccccn23)o1 | -4.7%
30 | COc1cc(C(=O)Nc2ccc3nc(N4CCN(c5ncccn5)CC4)cc(C)c3c2)cc(OC)c1OC | 22.2%
31 | COc1ccc(-c2noc(CNC(=O)c3ccc(Br)cc3)n2)cc1 | -8.01%
32 | CC(=O)c1c(C)[nH]c(C(=O)Nc2ccc(Cl)c(C(F)(F)F)c2)c1C | 3.78%
33 | O=C(O)CCNCCC(=O)c1ccccc1 | -12.1%
34 | COc1ccc(Nc2ncnc3ccc(Br)cc23)cc1 | 33.4% (active)
35 | Cc1nc(C)n(-c2ccc(Nc3ncc4ccc(-c5cnn(C)c5)cc4n3)cc2)n1 | 84.9% (active)
36 | CCc1nnc2n1N(C(C)=O)C(c1ccc3c(c1)CCCC3)=C(C(C)=O)S2 | 10.8%
37 | COc1ccc(Nc2c(-c3ccccc3O)nc3cnccn23)cc1 | -0.84%
38 | CCOc1ccc(C2C(C#N)=C(N)N(N(C)C)C3=C2C(=O)CC(c2ccccc2)C3)cc1 (configuration not stated) | 17.9%
39 | O=c1cc(-c2ccccc2)sc2ccc(Cl)cc12 | -23.1%
40 | Cc1cccc(NC(=O)c2sc3nc4c(cc3c2N)CCC4)c1C | 36.1% (active)
41 | COc1cccc(/C=C/C(=O)NCC(=O)O)c1OC | -11.1%
42 | C=CCn1c(=S)[nH]c2sc(-c3ccccc3)cc2c1=O | -58.7%
43 | COC(=O)c1cc2occc2n1CC(=O)N(C)c1ccccc1 | 4.95%
44 | OC(COc1ccccc1CNCCN1CCCCC1)CN1CCc2ccccc2C1 (configuration not stated) | 2.84%
45 | Cc1cc(/C=C2/NC(=O)NC2=O)c(C)n1-c1ccc(Cl)cc1 | 4.42%
46 | Cc1ccccc1Nc1ncnc2nc[nH]c12 | -0.78%

Row | Compound | inhibition
47 | CCCCOc1ccc(NS(=O)(=O)c2cc(F)ccc2OC)cc1 | 1.6%
48 | CC(=O)Nc1cccc(-c2csc(C)n2)c1 | -2.27%
49 | Nc1nc(Nc2nccc3ccccc23)nc2c1ncn2-c1ccsc1 | 53.2% (active)
50 | COc1ccccc1-c1cc2nc(C)c(CCC(=O)O)c(C)n2n1 | 48.5% (active)
51 | O=C(COC(=O)CSCc1c[nH]c(=O)[nH]c1=O)Nc1nc(-c2ccccc2)cs1 | -38%
52 | CCC(C)c1ccc(OCC(=O)NCc2ccco2)cc1 (configuration not stated) | -13.8%
53 | CCOC(=O)c1sc2nc(C)nc(OCc3ccccc3C)c2c1C | -7.17%
54 | O=C(CN1CCOCC1)NCC1(c2ccccc2)CCCC1 | 4.7%
55 | Cc1ccc(NC(=O)c2ccccc2Br)cc1C | -49%
56 | Cc1cc(C(=O)COC(=O)c2ccc([N+](=O)[O-])o2)c(C)n1Cc1cccs1 | 0.16%
57 | COc1ccc(OCC(=O)c2ccc(F)cc2)c(C#N)c1 | -65.6%
58 | N#Cc1c(NC(=O)c2cc3ccccc3c(=O)o2)sc2c1CCCCC2 | 4.91%
59 | CS(=O)(=O)c1ccc(C(=O)OCC(=O)c2ccc3c(c2)OCCO3)cc1[N+](=O)[O-] | 2.27%
60 | COc1ccc(Cl)cc1NC(=O)C(=O)Nc1ccc2nc3n(c(=O)c2c1)CCCCC3 | 0.92%
61 | COCCNc1nc(-c2c[nH]c3ccccc23)cs1 | 0.65%
62 | CN(Cc1ccccc1)CC(O)COc1ccc(CNCCN2CCCCC2)cc1 (configuration not stated) | 3.88%
63 | Cc1ccc(NC2=C(Cl)C(=O)OC2OC(=O)c2ccccc2Br)cc1 (configuration not stated) | 9.63%
64 | Cc1ccccc1CN1CCN2C(=O)[C@H](Cc3ccc(O)cc3)NC(=O)[C@H]2C1 | 0.18%
65 | CC(C)(C#N)OC(=O)Nc1cccc(Cl)c1 | -3.72%
66 | CCN1/C(=C/c2ccc3ccc(C)cc3[n+]2CC)Sc2ccccc21 | 87.4% (active)
67 | c1ccc2c(NCCNc3ncnc4sccc34)cccc2c1 | 52.2% (active)
68 | COc1cccc(/C=C2\SC(=S)N(c3ccc(C(=O)O)c(O)c3)C2=O)c1OC | 47.1% (active)
69 | CC(=O)Nc1ccc(Nc2nc(N3CCN(c4ccccn4)CC3)nc3c2ncn3-c2ccsc2)cc1 | 19.9%

Row | Compound | inhibition
70 | CC(=O)Nc1ccc(Nc2nc(N3CCC(N4CCOCC4)CC3)nc3c2ncn3-c2ccccc2)cc1 | 5.05%
71 | O=C(c1cc(N2CCOCC2)nc2ccccc12)N1CCN(c2cccc(Cl)c2)CC1 | -4.93%
72 | c1ccc(Nc2nc(N3CCOCC3)c3ccccc3n2)cc1 | 33.6% (active)
73 | CC(=O)c1ccc(N2CCN(C(=O)Cn3ncc4c3-c3cc(C)ccc3OC4)CC2)cc1 | -3.87%
74 | O=C(O)c1ccc(N2C(=O)c3cccc4cccc(c34)C2=O)cc1O | 9.06%
75 | CC(=O)Nc1nc(C)c(-c2csc(Nc3ccc(C)cc3)n2)s1 | 1.48%
76 | Cc1ccc(Nc2nnc(-c3cc4ccc(O)cc4oc3=O)s2)cc1 | 8.37%
77 | Cc1cc(N2CCN(c3ccccn3)CC2)nc2c(C)cccc12 | 2.36%
78 | Cc1cccc2c(N)c3c(nc12)CCCC3 | -0.9%
79 | Cn1c(Nc2nc(NCCN3CCOCC3)c3ncn(-c4ccccc4)c3n2)nc2ccccc21 | 25.9%
80 | CCN1C(=O)/C(=C/c2ccc(OCC(=O)O)cc2)SC1=S | -16.2%
81 | CCOc1ccc(S(=O)(=O)Nc2ccc(Cl)cc2C)cc1 | 53% (active)
82 | CN(C(=O)c1cc(-c2ccc(O)cc2)on1)c1ccccc1 | 60% (active)
83 | CCc1cccc2sc(N(Cc3ccccn3)C(=O)CSCc3ccccc3)nc12 | 2.11%
84 | N#Cc1c(NC(=O)c2cc([N+](=O)[O-])nn2Cc2ccccc2)sc2c1CCC2 | 2.14%
85 | O=C(NCCCN1CCCC1=O)c1ccc2c(c1)N(Cc1ccccc1)C(=O)CS2=O (configuration not stated) | -1.97%
86 | COc1cc2nc(NCc3ccc4c(c3)OCO4)nc(N)c2cc1OC | 8.22%
87 | CC(=O)Nc1cccc(-c2nc3cccnc3s2)c1 | -43.1%
88 | O=C(NCc1cccnc1)C1CCCN(S(=O)(=O)c2ccc3[nH]c(=O)ccc3c2)C1 (configuration not stated) | 6.17%
89 | CCSCCOC(=O)C1=C(C)NC2=C(C(=O)CC(c3cccs3)C2)C1c1ccsc1 (configuration not stated) | 1.93%
90 | O=C(NNS(=O)(=O)c1cccc([N+](=O)[O-])c1)C1CCCCC1 | -1.44%
91 | CC(=O)Oc1cccc(N2C(=O)c3ccc(-c4nc5ccccc5o4)cc3C2=O)c1 | -6.42%
92 | CC1=CN2C(=N)/C(=C/c3cc(C)n(-c4ccc(F)cc4)c3C)C(=O)N=C2S1 | -6.11%

From PubChem BioAssay AID1259422 (The Scripps Research Institute Molecular Screening Center, 2018)
